Laboratory results from PubChem BioAssay AID434947 (Broad Institute, 2010).
About 15 (0.7%) of roughly 2,200 compounds were called active. This is one part of a sample in which actives are shown more often than they occur. A number with no mark means an inactive call.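 The calls were made as follows: active = fitted half-maximal concentration for loss of luminescence signal no more than a set limit of log units above the top tested concentration; inconclusive = flat fit with 30 to 70% signal loss, or invalid fit; inactive = half-maximal concentration above that set limit.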

Test: inhibitors of ADP-Glo detection reagents, dose response, artefact control for GSK3beta inhibitor project, biochemical, luminescence, cell-free, homogeneous (AID 434947);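 also: kinase-free counter screen of ADP-Glo detection reagents for GSK3beta hits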
Conditions: 5 uM ADP

SMILES	EC50
Cn1cc(S(=O)(=O)NCc2ccc(F)cc2)c(=O)n(C)c1=O	> 30 µM
Cc1ccc2sc(N3CCN(CCNC(=O)c4ccco4)CC3)nc2c1C	> 30 µM
COc1ccc(/C=C2/Sc3ccc(C(=O)NCCN4CCCCCC4)cc3NC2=O)cc1	> 30 µM
Cc1ccc(NC(=O)CSCc2ccc(F)cc2)cc1	> 30 µM
COc1cccc(C(=O)NCC(=O)N/N=C(C)\C=C\c2ccccc2)c1	> 30 µM
Cc1cc([N+](=O)[O-])c(C)cc1-c1ccc(/C=N/n2cnnc2)o1	> 30 µM
CSc1nc(C)cc(-n2ccc(=O)[nH]c2=O)n1	> 30 µM
CC(C)CCNc1nc(N)c([N+](=O)[O-])c(NCC2CCCO2)n1 (configuration not stated)	> 30 µM
O=c1c2ccccc2cnn1-c1nc2ccccc2[nH]1	25.9 µM (active)
CCN1CCc2c(sc(NC(=O)Cc3ccccc3)c2C(N)=O)C1	> 30 µM
CCCOc1ccc(-c2c(C(=O)N/N=C(\C)c3ccco3)nnn2-c2nonc2N)cc1	> 30 µM
Cc1nn(-c2ccccn2)c2c1C(c1ccsc1)C1=C(CCCC1=O)N2 (configuration not stated)	> 30 µM
O=C1Nc2cc(C(=O)NCCCN3CCCC3)ccc2S/C1=C/c1ccccc1F	> 30 µM
CCCc1cc(=O)[nH]c(SCCOc2ccc(OCC)cc2)n1	> 30 µM
CC(C(=O)NCc1ccccc1)n1cc([N+](=O)[O-])cn1 (configuration not stated)	> 30 µM
Cc1csc2c(=O)n(CCO)c(=O)[nH]c12	> 30 µM
NS(=O)(=O)c1ccc(CCNC(=O)CSc2nc3ccsc3c(=O)n2C2CC2)cc1	> 30 µM
CCCn1c(SCC(=O)Nc2ccc(Cl)cn2)nnc1C1CC1	> 30 µM
CC(C)CCNc1nc(N)c([N+](=O)[O-])c(NC2CCCCC2)n1	> 30 µM
COCCN(CC(=O)NCc1ccc(F)cc1)C(=O)CCC(=O)Nc1ccccn1	> 30 µM
COc1cc(C(c2nnnn2C(C)(C)C)N2CCN(c3nc4ccccc4s3)CC2)ccc1O (configuration not stated)	> 30 µM
O=C(O)COc1ccc(C(=O)c2ccccc2)cc1	> 30 µM
O=C(Nc1ccnn1C1CCN(Cc2cccc(OCCO)c2)CC1)C1CCCC1	> 30 µM
CC(C)c1ccc(NC2=CC(=O)CC(C)(C)C2)cc1	> 30 µM
COc1cccc(C(=O)CSc2nccn2C)c1	> 30 µM
Cc1cc(C(=O)OCCN2C(=O)c3ccccc3C2=O)c2ccccc2n1	> 30 µM

SMILES	EC50
NC(=O)c1ccc(Oc2ccc(Cl)c3ccccc23)c([N+](=O)[O-])c1	> 30 µM
CC(C)N1CCc2c(sc(NC(=O)CCS(=O)(=O)c3ccccc3)c2C(N)=O)C1	> 30 µM
Cc1cccc(OCc2nnc(SCC(=O)Nc3sc(C)c(C)c3C#N)n2C)c1	> 30 µM
Cc1ccc(SCC(=O)N2CC(C)OC(C)C2)cc1 (configuration not stated)	> 30 µM
O=[N+]([O-])c1cc(/C=N/O)ccc1N1CCCC1	> 30 µM
Nc1nc(NCCc2ccccc2)nc(NCCO)c1[N+](=O)[O-]	> 30 µM
COCCn1c(SCC(=O)Nc2ccc(Cl)c(S(=O)(=O)N(C)C)c2)nc2ccccc21	> 30 µM
COc1cccc(C(N)=O)c1	> 30 µM
Cn1c(SCC(=O)NC2CCCCC2)nnc1-c1ccccn1	> 30 µM
COc1ccc(C(=O)O/N=C(\C)c2ccccc2)cc1	24 µM (active)
CCC(=O)Nc1ccc(Nc2nc(C)c([N+](=O)[O-])c(Nc3ccc(NC(=O)CC)cc3)n2)cc1	> 30 µM
O=C(COc1ccccc1[N+](=O)[O-])N/N=C/c1ccccn1	> 30 µM
COC(=O)c1cn(NC(=O)c2cccnc2)c(=O)c2ccccc12	> 30 µM
CC(C)OCCCN1CN(S(=O)(=O)c2cccc(Cl)c2)c2nc3ccccc3nc21	> 30 µM
O=C(NCC(c1ccco1)N1CCc2ccccc21)c1c(F)cccc1F (configuration not stated)	> 30 µM
c1ccc(OCCCn2nnc(-c3ccncc3)n2)cc1	> 30 µM
COC(CNC(=O)CCc1c(C)nc2c(c(C)nn2-c2ccc(C)cc2)c1C)OC	> 30 µM
COc1ccc(C(=O)c2sc(Nc3ccccc3)nc2N)cc1	> 30 µM
COc1ccc2occ(C(=O)c3cccs3)c2c1	> 30 µM
COc1ccc(NC(=O)c2sc(SC)nc2N)cc1	> 30 µM
CN(C)Cc1c(O)ccc2c(=O)c(-c3ccccc3)c(C(F)(F)F)oc12	> 30 µM
CCOC(=O)COC(=O)c1ccc(O)cc1	> 30 µM
CN(c1ncnc(N)c1[N+](=O)[O-])C1CCCCC1	> 30 µM
CNc1nc(N)c([N+](=O)[O-])c(NCC2CCCO2)n1 (configuration not stated)	> 30 µM
CCOC(=O)CCCSc1nnc(CCCCCN2C(=O)c3cccc4cccc(c34)C2=O)o1	> 30 µM
O=C(CCc1ccccc1)Nc1ccc2c(c1)OCCO2	> 30 µM
